In article PMC11062922 (Nature Chemical Biology, 2023):
Read-outs that look alike come from different tables or passages of the source.

Tests used:
Set-up in all cases: species or system human, MV4-11 + K-562 + COLO205 + SK-N-BE2 + OVCAR-8
FER = conditions: read-out: apparent Kd, n = 1
RPS6KA6 = conditions: read-out: apparent Kd, n = 1
CDC42 = conditions: read-out: apparent Kd, n = 1
TAOK2 = conditions: read-out: apparent Kd; compound concentrations: 100 nM and 1000 nM (sheet 'Samples'), CATDS: 3.64108611477112E-2; n = 1
MAP4K1 = conditions: read-out: apparent Kd, n = 1
MAP4K2 = conditions: read-out: apparent Kd, n = 1
ERN1 = conditions: read-out: apparent Kd; compound concentrations: 100 nM and 1000 nM (sheet 'Samples'), CATDS: 3.4539361157079097E-2; n = 1
ATM = conditions: read-out: apparent Kd, n = 1
IKBKE = conditions: read-out: apparent Kd; compound concentrations: 100 nM and 1000 nM (sheet 'Samples'), CATDS: 3.0296968888376598E-2; n = 1
ULK1 = conditions: read-out: apparent Kd; compound concentrations:100 nM and 1000 nM (sheet 'Samples'); n = 1
CDC7 = conditions: read-out: apparent Kd, n = 1
ICK = conditions: read-out: apparent Kd, n = 1
PIK3C3 = conditions: read-out: apparent Kd; compound concentrations:100 nM and 1000 nM (sheet 'Samples'); n = 1
ULK3 = conditions: read-out: apparent Kd; compound concentrations:100 nM and 1000 nM (sheet 'Samples'); n = 1
BMP2K = conditions: read-out: apparent Kd; compound concentrations:100 nM and 1000 nM (sheet 'Samples'); n = 1
PAK4 = conditions: read-out: apparent Kd; compound concentrations:100 nM and 1000 nM (sheet 'Samples'); n = 1
ERN2 = conditions: read-out: apparent Kd; compound concentrations:100 nM and 1000 nM (sheet 'Samples'); n = 1
MYLK3 = conditions: read-out: apparent Kd; compound concentrations:100 nM and 1000 nM (sheet 'Samples'); n = 1
VDAC3 = conditions: read-out: apparent Kd, n = 1
GRK6 = conditions: read-out: apparent Kd; compound concentrations:100 nM and 1000 nM (sheet 'Samples'); n = 1
[1] = compound concentrations:100 nM and 1000 nM (sheet 'Samples')

For `CN(C)Cc1ccc(-c2ccc3c(Nc4ccc(Oc5ccccn5)cc4)ccnc3c2)o1` [GW567148X], the potency estimated from few doses (FER; compound concentrations: 100 nM and 1000 nM (sheet 'Samples'), CATDS: 2.46743192274099E-2) was 568 nM and the potency estimated from few doses (RPS6KA6; compound concentrations: 100 nM and 1000 nM (sheet 'Samples'), CATDS: 2.11191304038983E-2) was 847 nM.
In the case of `Cc1ccc(O)cc1Nc1ccnc2ccc(C(C)(C)C)cc12` [GW856805X], the potency estimated from few doses (CDC42; compound concentrations: 100 nM and 1000 nM (sheet 'Samples'), CATDS: 2.73171121323963E-2) is reported as 1430 nM.
`CN1CCc2ccc(Nc3nccc(-c4c(-c5cccc(NC(=O)c6c(F)cccc6F)c5)nc5ccccn45)n3)cc2C1.Cl` [GSK1010829B] gave a potency estimated from few doses (TAOK2) of 1170 nM.
`CN1CCN(Cc2ccc(NC(=O)Nc3ccc(N(C)c4ccnc(Nc5ccc(CS(C)(=O)=O)cc5)n4)cc3)cc2)CC1.Cl` [GW827654A] was tested, and the potency estimated from few doses (MAP4K1; compound concentrations: 100 nM and 1000 nM (sheet 'Samples'), CATDS: 4.9471634979456398E-2) was 557 nM.
Work on `Nc1ncc(-c2cn[nH]c2)c2scc(-c3ccc4c(c3)CCN4C(=O)Cc3ccccc3)c12` [GSK2593067A] yielded a potency estimated from few doses (MAP4K2; compound concentrations: 100 nM and 1000 nM (sheet 'Samples'), CATDS: 0.15564611372576101) of 200 nM.
Compound `CN1CCN(Cc2ccc(-c3ccc4c(Nc5ccc(Oc6ccccn6)cc5)ccnc4c3)o2)CC1` [GW567140X] has a potency estimated from few doses (CDC42; compound concentrations: 100 nM and 1000 nM (sheet 'Samples'), CATDS: 3.5970497134968603E-2) of 1290 nM.
With `CC(=O)N1CCN(c2ccc(Nc3nccc(-c4sc(C(C)C)nc4-c4cccc(NS(=O)(=O)c5cccc(Cl)c5)c4)n3)cn2)CC1` [GSK1660437A] the potency estimated from few doses (ERN1) was 2420 nM.
Work on `O=S(=O)(CCOCc1ccc(-c2ccc3ncnc(Nc4ccc(OCc5cccc(F)c5)c(Cl)c4)c3c2)o1)c1ccccc1` [GW615311X] yielded a potency estimated from few doses (ATM; compound concentrations: 100 nM and 1000 nM (sheet 'Samples'), CATDS: 0.104410485471121) of 179 nM and a potency estimated from few doses (IKBKE) of 1150 nM.
In the case of `Fc1ccc(-c2c(-c3ccncc3)[nH]c3nccnc23)cc1` [RO1155697-000], the potency estimated from few doses (ULK1) is reported as 1520 nM.
With `N#Cc1cccc(Nc2nccc(-c3cnn4ncccc34)n2)c1` [GW778894X] the potency estimated from few doses (CDC7; [1]) was 1240 nM, the potency estimated from few doses (ICK; [1]) was 1.67 nM and the potency estimated from few doses (PIK3C3) was 994 nM.
`Nc1nc(N)c2nc(-c3ccccc3)[nH]c2n1` [SKF-12778] gave a potency estimated from few doses (ULK3) of 1140 nM.
`COc1cc2ncn(-c3cc(OCc4cccs4)c(C(N)=O)s3)c2cc1OC` [GSK312948A] gave a potency estimated from few doses (BMP2K) of 1430 nM and a potency estimated from few doses (CDC42; [1]) of 1550 nM.
Compound `CNc1nccc(-c2c(-c3ccc(F)cc3)ncn2C2CCN(C)CC2)n1` [SB-222903] has a potency estimated from few doses (ATM; [1]) of 80.7 nM.
In the case of `Cl.Cn1c(=O)c(Cc2ccc(F)cc2F)cc2cnc(NC3CCOCC3)nc21` [RO3308757-001], the potency estimated from few doses (ATM; [1]) is reported as 247 nM, the potency estimated from few doses (FER; [1]) is reported as 302 nM and the potency estimated from few doses (PAK4) is reported as 1650 nM. For the same compound, the potency estimated from few doses (RPS6KA6; [1]) was 599 nM and the potency estimated from few doses (ULK1) was 1550 nM.
`Cn1cc(-c2cnc(N)c3c(-c4ccc5c(c4)CCN5C(=O)Cc4ccccc4)csc23)cn1` [GSK2593074A] showed a potency estimated from few doses (MAP4K1; [1]) of 1630 nM.
In the case of `CC(C)c1nc(-c2ccc(F)c(NS(=O)(=O)c3c(F)cccc3F)c2)c(-c2ccnc(Nc3ccc(N4CCOCC4)nc3)n2)s1` [GSK1804250A], the potency estimated from few doses (ERN2) is reported as 1120 nM.
`COc1cc(/C=N/Nc2ncnc3[nH]ncc23)ccc1O` [GW578748X] was tested, and the potency estimated from few doses (MYLK3) was 2040 nM.
In the case of `COc1cc2ncn(-c3cc(OCCCc4ccccc4)c(C(N)=O)s3)c2cc1OC` [GSK205189A], the potency estimated from few doses (FER; [1]) is reported as 55.1 nM, the potency estimated from few doses (PAK4) is reported as 1350 nM and the potency estimated from few doses (RPS6KA6; [1]) is reported as 907 nM.
`COc1cccc(C2=C(c3cn(C)c4c(C)cccc34)C(=O)NC2=O)c1` [RO3301012-000] gave a potency estimated from few doses (CDC7; compound concentrations: 100 nM and 1000 nM (sheet 'Samples'), CATDS: 0.10055770090402801) of 1800 nM.
Compound `COc1cc2ncn(-c3cc(OCc4sccc4Cl)c(C(N)=O)s3)c2cc1OC` [GSK448459A] has a potency estimated from few doses (MAP4K2; [1]) of 827 nM.
For `Cn1cc(C2=C(c3cn(CCCCCO)c4ccccc34)C(=O)NC2=O)c2ccccc21` [RO0318053-000], the potency estimated from few doses (CDC7; compound concentrations: 100 nM and 1000 nM (sheet 'Samples'), CATDS: 8.0152233997933905E-2) was 1890 nM.
For `Clc1ccc(-c2nn3ncccc3c2-c2ccnc(Nc3ccccc3)n2)cc1` [GW829055X], the potency estimated from few doses (VDAC3; compound concentrations: 100 nM and 1000 nM (sheet 'Samples'), CATDS: 4.3121960870331599E-2) was 997 nM.
For `Cc1ccc(-n2nc(C(C)(C)C)cc2NC(=O)Nc2ccc(OCCN3CCOCC3)cc2)cc1` [BIRB0876BS], the potency estimated from few doses (GRK6) was 2170 nM.
For `Fc1cccc(COc2ccc(Nc3ncncc3C#Cc3ccccc3)cc2Cl)c1` [GW651576X], the potency estimated from few doses (CDC42; compound concentrations: 100 nM and 1000 nM (sheet 'Samples'), CATDS: 5.6163427913581303E-2) was 1410 nM.
For `NC(=O)c1cccnc1COc1cc(-c2ccc(N3CCOCC3)nc2)cc2ncccc12` [BI01125081], the potency estimated from few doses (GRK6) was 1700 nM and the potency estimated from few doses (PIK3C3) was 1260 nM.
Work on `Fc1ccc(-c2ncn(C3CCNCC3)c2-c2ccnc(Oc3ccc4c(c3)OCO4)n2)cc1` [SB-250715] yielded a potency estimated from few doses (VDAC3; [1]) of 834 nM.
Work on `Cn1cc(C2=C(c3ccccc3[N+](=O)[O-])C(=O)NC2=O)c2ccccc21` [RO0317753-000] yielded a potency estimated from few doses (ICK; compound concentrations: 100 nM and 1000 nM (sheet 'Samples'), CATDS: 0.27950775870472) of 32.3 nM.
Compound `Cn1cc(C2=C(c3cccc([N+](=O)[O-])c3)C(=O)NC2=O)c2ccccc21` [RO0317474-000] has a potency estimated from few doses (CDC7; compound concentrations: 100 nM and 1000 nM (sheet 'Samples'), CATDS: 0.13743963750211899) of 1670 nM.
In the case of `COc1cc(F)c(F)c(F)c1C(=O)c1cnc(NC2CCN(S(C)(=O)=O)CC2)nc1N` [RO4600703-000], the potency estimated from few doses (ICK; [1]) is reported as 246 nM.
